# An excerpt weighted towards active compounds, which were near 1.8% of everything screened.
# SUMO HTRF inh = SUMOylation inhibition. P63279. HTRF SUMOylation assay, SAE1/SAE2 + UBC9, in vitro. inhibition, % at 35 µM. 290,000 compounds, 0.36% hits. AID 2006; in the data active means inhibition above about 50%, passing the limit was not always enough
# Target sequence (P63279 whole entry, looked up): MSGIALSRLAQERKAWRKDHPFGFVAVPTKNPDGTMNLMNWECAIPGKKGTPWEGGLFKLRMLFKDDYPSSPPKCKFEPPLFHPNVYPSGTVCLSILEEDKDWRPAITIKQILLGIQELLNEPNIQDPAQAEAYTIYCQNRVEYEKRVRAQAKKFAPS
# p-CIP stab down = p/CIP protein destabilization. Q05BA5. F442A p/CIP-EGFP cells, EGFP fluorescence, 16 h. decrease of EGFP signal, % at 10 µM. 290,000 compounds, 0.01% hits. AID 1984;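 active means EGFP signal decrease of at least 30% at 10 µM or well 3 SD below plate mean, unless failing retest; inactive means the rest, including hits failing retest or dose response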
# PHOSPHO1 block = inhibitors of human PHOSPHO1 phosphatase; Q8TCT1; recombinant PHOSPHO1, absorbance phosphatase assay; inhibition, % at 13.3 µM; 290,000 compounds, 1.1% hits; AID 1565; in the data active means inhibition above about 60%
# Target sequence (Q8TCT1 whole entry, looked up): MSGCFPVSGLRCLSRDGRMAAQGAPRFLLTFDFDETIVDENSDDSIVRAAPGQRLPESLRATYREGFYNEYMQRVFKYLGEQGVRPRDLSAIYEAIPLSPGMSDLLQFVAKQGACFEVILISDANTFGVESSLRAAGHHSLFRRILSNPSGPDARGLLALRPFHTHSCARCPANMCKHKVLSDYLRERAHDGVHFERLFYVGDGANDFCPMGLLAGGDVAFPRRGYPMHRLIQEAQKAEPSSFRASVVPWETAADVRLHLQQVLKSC
# NadD inh = NadD (S. aureus) enzyme inhibition. purified NadD enzyme, colorimetric absorbance read-out. inhibition, % at 20 µM. 360,000 compounds, 0.78% hits; in the data active means inhibition above about 26%
# NadD conf = NadD (S. aureus) inhibition, single concentration confirmation. purified S. aureus NadD, colorimetric enzyme assay. inhibition, % at 20 µM. AID 624309. shares compounds with NadD inh. 2,000 compounds, 13% hits; in the data active means inhibition mostly above about 42%, no sharp cut-off; inactive means mostly below about 42%
# Starred values were filed as active, the others as inactive; x = no result shown; ! = not confirmed by another sample.
SMILES,SUMO HTRF inh,p-CIP stab down,PHOSPHO1 block,NadD inh,NadD conf
CCOC(=O)C1=C(C)c2ccccc2N(C(=O)OC)C1(C)C(=O)OCC (centres undefined),x,x,x,43.7*,69.0*
O=S1(=O)CC(N2CC=CC2)CN1Cc1cn(Cc2ccc(F)cc2)nn1 (centres undefined),x,x,x,2.7,x
O=C(NCCN1C(=O)S/C(=C\c2ccc(Cl)c(Cl)c2)C1=O)c1ccc2c(c1)C(=O)N(Cc1ccncc1)C2=O,14.7,-10.7,-29.7,27.7*,-3.6
CN(C)c1ccc(NC(=O)CSc2nnc(-c3ccco3)c(-c3ccco3)n2)cc1,69.7,-7.0,-28.4,25.8,x
Nc1cc(N)cc(Cc2ccccc2)c1,x,x,x,32.8*,45.7
CC1CN(C(=O)COC(=O)c2cncc(Br)c2)CC(C)O1 (centres undefined),x,x,x,-10.3,x
CCCCNC(=S)Nc1ccc(OC)nc1,10.4,1.4,-9.8,0.8,x
OC[C@@H]1CN(Cc2cccc(C(F)(F)F)c2)C[C@H](n2cnc3c(NCc4ccncc4)ncnc32)O1,x,x,x,3.6,x
CC(C)c1ccc2[nH]c(O)c(N=NC(=O)c3cccc(S(=O)(=O)Nc4ccc(Cl)cc4)c3)c2c1,21.3,-2.7,42.8,37.1*,x
N#Cc1nc(-c2ccc(OCc3ccc(Cl)cc3)cc2)oc1NCCCn1ccnc1,-19.2,-4.9,-15.6,30.0*,6.8
CCC(=O)N1CCC(C)(C(=O)Nc2ccc3c(c2)OCO3)C1 (centres undefined),x,x,x,3.1,x
C=CCn1c(=NC(=O)c2sc3ccccc3c2Cl)sc2cc(S(N)(=O)=O)ccc21,34.4,-5.3,-5.1,35.9*,0.0
O=C(NCc1cccs1)Nc1cccs1,13.9,-13.3,68.4*,1.7,x
O=C(Nc1ccccc1)c1nc[nH]c1C(=O)NCCCCCCNC(=O)c1[nH]cnc1C(=O)Nc1ccccc1,x,x,x,31.8*,-1.1
COc1ncc(-c2ccc(N3C(c4ccsc4)=Cc4ccc(F)cc4C3CC(=O)c3ccco3)cc2)cn1 (centres undefined),x,x,x,34.7*,9.8
COc1ccc(C(=O)Nc2cc3c(oc2=O)CCCC3=O)cc1,40.2,-12.9,28.5,-5.5,x
O=C1NC(=O)/C(=C/c2ccc(-c3cccc([N+](=O)[O-])c3)o2)S1,28.8,-5.8,-1.3,45.5*,4.8
Cc1c(C#N)c2n(c1C)CCCC(=O)N2,x,x,x,2.3,x
N#C/C(=C/c1ccc(-c2ccc([N+](=O)[O-])cc2)o1)C(=O)Nc1nc(-c2cccs2)cs1,x,x,x,48.3*,6.0
CC(C)c1ccc2[nH]c(O)c(N=NC(=O)c3cccc(S(=O)(=O)N4CCCCC4)c3)c2c1,-14.2,1.9,-2.8,31.2*,x
CC(C)C[C@@H](CN1CCC[C@@H]1CN1C(=O)C(=O)NC[C@@H]1Cc1ccccc1)N1C[C@H](Cc2ccc(O)cc2)N(CC2CCCCC2)C(=O)C1=O,x,x,x,22.1,x
COC(=O)c1ccc(NC(=O)COc2ccc(C3C(C#N)=C(N)Oc4c3ccc3ccccc43)cc2OC)cc1 (centres undefined),0.3,-7.9,38.2,51.1*,29.3
CN(C)/C=C1/Sc2ccccc2C1=O,-6.9,-10.2,31.9,7.0,x
COc1ccc(NC(=S)NC(=O)/C=C/c2ccco2)cc1,-8.4,1.4,36.6,-1.8,x
CCc1nn2c(=O)cc(COc3ccc(NC(=O)c4ccco4)cc3)nc2s1,19.0,-16.8,31.5,6.3,x
SMILES,SUMO HTRF inh,p-CIP stab down,PHOSPHO1 block,NadD inh,NadD conf
Cc1ccc(S(=O)(=O)NC2=C(N3CCN(c4ccccc4F)CC3)C(=O)c3ccccc3C2=O)cc1,25.4,-17.8,-18.1,33.9*!,x
O=C(Nc1ccc(Cl)cc1)c1nc[nH]c1C(=O)NCCN(CCNC(=O)c1[nH]cnc1C(=O)Nc1ccc(Cl)cc1)CCNC(=O)c1[nH]cnc1C(=O)Nc1ccc(Cl)cc1,x,x,x,56.6*,2.9
Cc1ccc(/C=C2\SC(=S)N(C3CCS(=O)(=O)C3)C2=O)o1 (centres undefined),21.2,-11.4,-30.0,10.1,x
O=C(NC(Cc1c[nH]c2ccccc12)C(=O)N/N=C/c1ccc(Cl)cc1)c1cccs1 (centres undefined),-5.9,-19.1,7.7,31.2*,34.6
Oc1ccc(CNc2ccccc2)c2cccnc12,-36.3,-0.7,51.2,24.5,x
CC(=O)c1cccc(-c2ccc3c(=O)[nH]c(Nc4ccccc4)cc3c2)c1,x,x,x,35.0*,23.0
COc1ccc(Cn2c(SCc3ccccc3C)nc3cc(OC)c(OC)cc3c2=N)cc1,-22.1,-15.1,37.5,30.4*,15.3
CC(=O)C1=C(O)C(=CC=Cc2ccccc2)OC1=O,x,x,x,0.2,x
Cc1ccccc1N1CCN(CCN2C(=O)CC(=C3c4ccccc4-c4ccccc43)C2=O)CC1,x,x,x,30.6*,39.0

# Bioassay records from PubChem BioAssay.
